The source made the active and inactive calls.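 The calls were made as follows: active = response relative to DMSO over 150%; inconclusive = yeast strain with under 70 recorded events; inactive = the rest.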
Assay: yeast AGP1-GFP fluorescence change, single-dose confirmation – cell-based, flow cytometry, S. cerevisiae, cherry pick set 3 (AID 504334);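 also: median GFP fluorescence per well by flow cytometry over the all cells gate; ratio of sample to mean DMSO control signal so DMSO = 100% not 0%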
Details: S. cerevisiae AGP1-GFP strain, 3 h, at 10 µM, hits give high values

Compound | percent response vs DMSO
O=C(Nc1cccc(Cl)c1)ON=C1c2ccccc2-c2ccccc21 | 99.1% (inactive)
COc1cccc(OCc2cc(C(=O)N3CCN(C)C(c4ccccc4)C3)no2)c1 (stereo not drawn) | 101% (inactive)
N#Cc1c(N)nc(N)nc1Nc1ccc(Br)cc1 | 98.4% (inactive)
